This passage reports z-score results from PubChem BioAssay AID1508600 (Functional Genomics Laboratory (NCATS/FGL), 2020).

Screen size: about 53,000 sequences; about 3,700 (7%) were called active.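 The calls were made as follows: active = gene knockdowns whose robust z-score for IL-1 alpha signal is at least 2 or at most -2, so actives lie on both sides; inactive = the rest.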 The full list was thinned out, with actives kept by preference.

The assay can be described thus: Components of the Cytosolic LPS Sensing Pathway: Gene Identification via Genome-wide siRNA Screen.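 Also: robust z of the log signal after scaling to non-targeting control siRNA wells of the plate.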 To be noted: RAW264.7 macrophages, IL-1a HTRF, actives lie on both sides, screened at 100 nM (by protocol), cells primed 5 h with Pam3CSK4 first. Put shortly:
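IL-1a HTRF of supernatants after 24 hour LipidA transfection of Pam3CSK4-primed (5 hours) RAW264.7 cells, 48h post-siRNA transfection (100 nM). Scores: percent of plate negative-control median, then log-based robust z-score.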
Consider GGCCUCCUAAGAGGACUCATT against Dach1, for which the z-score is -1.11 (inactive).
For CGGUUAGAUGAGCUUGAGATT against Smad2, the z-score is -0.725 (inactive).
Regarding GGAGCAUCUCCUCAUGGAUTT against Actl11, the z-score is 2.08 (active).
As for CGCAUUUCGAAUAAAGACATT against Mettl22, the z-score was -0.546 (inactive).
For the sequence CCGUGACAGUCAUGUUGAUTT against Amt, the z-score was 0.235 (inactive).
Regarding GGGACAAUACAUUGAUAGCTT against Vmn1r206, the z-score is -0.625 (inactive).
Take GGAGAGAGACACAAGCUUGTT against Map7d1: the z-score was 1.07 (inactive).
The result for GGCAACAUGGUGAUCAUCGTT against Olfr323 reads -0.461 (inactive); that for CCAAGGACACUAUACAAAUTT against Fank1, 0.957 (inactive).
Consider GCUUAUGUCGAAUGAUAGCTT against Id2, for which the z-score is -4.22 (active).
To GAGACAAUUGUAACAUUCUTT against Olfr176 belongs 1.2 (inactive).
As for GGCUAUGUCUGUUUCCUUUTT against Defa-rs10, the z-score is 0.963 (inactive).
As to GGGAAUAGCAAAUAAAGCATT against Lztr1, the z-score was -0.674 (inactive).
For GGGUGUAGUCCUGAAAGUATT against Arpc5l, the z-score was 2.45 (active).
In the case of GGAGAGAUGGUAUUGUUGGTT against Olfr1298, the z-score is -0.0094 (inactive).
For the sequence GGCAUCAACAGAAUAACCATT against Tomm34, the z-score was -1.31 (inactive).
Take GCUGUGAUCAGGACGAGAATT against Stx2: the z-score is 0.187 (inactive).
On to GGACAGUGUAGUCAAAAAATT against Cx3cr1, for which the z-score was 0.149 (inactive).
On to GGAUGAUGACAUUCACUUATT against Ntan1, for which the z-score is -0.619 (inactive).
With GGGCCUUCAAAAAACUGCCTT against Eva1b, the z-score is 1.75 (inactive).
Consider CCCUUAGGGAGUGCUGUGATT against Gc, for which the z-score is -1.85 (inactive).
To GGAGAAAAUCAAACCAGAUTT against Ddx19b belongs 0.823 (inactive).
Turning to GGUGGAUGUUCGCAUGAUUTT against Ip6k1, the z-score was -1.2 (inactive).
For the sequence GGAUCUGGAUACUUUUCCATT against Arhgap22, the z-score is -2.09 (active).
With GGCUGAUUAGAAUACCUCCTT against Adra2b, the z-score is 0.352 (inactive).
Consider GGUAUCAAAACAACAGUCCTT against Upk1b, for which the z-score was -0.709 (inactive).
In the case of CCCAGACAUUACAUGGCCUTT against Cldn6, the z-score is -0.935 (inactive).
For GGGCAUAUUUGGAAUCUGATT against Rtn4, the z-score was 2.51 (active).
The result for GGGUCCUAAGGGAUUUAUUTT against Klf16 reads -0.49 (inactive); that for GGCAUCCAAUCCUGUGGAGTT against Bcl11a, -0.62 (inactive); that for GGAACGAAUGAAAAGACUUTT against Tpp2, 0.35 (inactive).
For GGCUAAAGGCCUUCUUUUUTT against Reep3, the z-score was 0.622 (inactive).
In the case of GGACUAUCCUCACUCCCUUTT against Pigo, the z-score was -0.0578 (inactive).
GGUAUGCAGUGAAGAGGAUTT against Paqr9: the z-score is 2.52 (active).
To GGAAACACAAGUUCUAGGUTT against Gpx3 belongs 0.735 (inactive); to GGUGGAGACACUGAAGGUUTT against Akap1, 0.314 (inactive); to GGAGUAAUGAUAAGCCCUCTT against Tex264, -0.0637 (inactive).
The result for GGCUUUUGUCAAGCAGCACTT against Ins2 reads -0.628 (inactive); that for GGCAUUUCAUGUAGCUAAATT against Spata18, 2.04 (active).
As to GGCCACAGUAAUGGGAAAUTT against Cga, the z-score is -0.208 (inactive).
As for GCUCCUCAUGAUAUUGGCCTT against Nagk, the z-score is 0.239 (inactive).
To CCUAGAUGACACUUGGGUGTT against Nup35 belongs -1.4 (inactive); to GGUCAUAGCACCAUGUUCUTT against Gata5, 0.831 (inactive); to GGUUCUGGAGCAAAUCCACTT against Styk1, 2.37 (active).
Take GGUGACUCUGAUUCUCAUATT against Slc22a13: the z-score was -0.176 (inactive).
CGAUCACCUUAGUAAAUACTT against Ykt6: the z-score was 0.233 (inactive).
Consider GCUGUGUUAGGAUUGUCCATT against Olfr553, for which the z-score is 0.252 (inactive).
As for GGGAGAAAGAUUGUAACUATT against 1110032A03Rik, the z-score was -1.05 (inactive).
The result for GGACAACUCGAGUCUUAAATT against Poln reads 1 (inactive).
To GAUCUUCCUGACAGUGGUGTT against Psors1c2 belongs -0.15 (inactive).
With GGUAUAAGGAUUCUUUGAATT against Alg13, the z-score is -2.8 (active).
The result for GGCGGUGAAGUCUAAGGCATT against H1f5 reads 1.54 (inactive); that for CGUUCUCUUGAAAUAAGCCTT against Pogk, -0.147 (inactive); that for GGGCAAACCAGUUAGCAGATT against Atxn2, 0.278 (inactive).
On to GCAGGUGAGAAAGUAUAAGTT against Mro, for which the z-score is -1.09 (inactive).
As for CGCAGAGUUAAUUUCUUGUTT against Rchy1, the z-score is 0.995 (inactive).
The result for GGAGAUGAUUUUGAACUUCTT against Retreg3 reads 2.73 (active).
As for GGAAGAGCCAGUGGUAUAATT against Ccdc171, the z-score is 0.164 (inactive).
The result for CGGCACUGACUUAUUGUUCTT against Olfr574 reads 0.886 (inactive); that for GGAAAAGGCAAUCGUUUCUTT against Mtg2, 0.278 (inactive).
GCAUGUUCGCACGUGUCAATT against 5330439B14Rik: the z-score is -1.05 (inactive).
As for GGAUUCAAGUUCUCACCGATT against Serpina6, the z-score is -0.462 (inactive).
Turning to GGAACUUACAUGAAUUCCATT against Slco1a4, the z-score was -0.229 (inactive).
The result for GGUAAAAAACCAAGAACAATT against Ednrb reads 2.17 (active); that for CCAGAAUUGAACUUCAAGUTT against 2610008E11Rik, -0.00302 (inactive); that for GCCGAUACUUGAGCCAGUUTT against Srd5a1, 0.477 (inactive).
Turning to GCCUUUCUCGCUACUUAGUTT against Cltc, the z-score was 2.83 (active).
As to GGAACUUCACUUUUAACACTT against Il33, the z-score is -0.534 (inactive).
In the case of GGCCCAUUACUUGUUGACUTT against Fanci, the z-score was 0.378 (inactive).
As for GGUGUCACGACAAACAUUCTT against Fam83h, the z-score is -1.6 (inactive).
CCGCACAGACCAUAGUAGATT against Pudp: the z-score is 0.261 (inactive).
For GGACUGGUUCUUCAGAUCCTT against Depp1, the z-score was 3.31 (active).
In the case of CCCUCUACUACUGCAUCGUTT against Xkr7, the z-score was 1.74 (inactive).
As for CCCUCCAGAAAAACAGUUUTT against Znrd2, the z-score was 0.284 (inactive).
In the case of GGGACAUGGUCAUCACUAGTT against Clvs2, the z-score is -1.71 (inactive).
As to GGACCAAGUAUCAUGAUGUTT against Zfp369, the z-score is 0.222 (inactive).
To GGCCGAGAAGAUCAAAGCATT against Mrpl12 belongs -0.116 (inactive); to GCUACAGUUUGUGGGUGACTT against Zmynd15, 0.11 (inactive); to GGUCCGAUAUCUGAGUCUCTT against Hic1, 0.471 (inactive).
On to GCAGGGUACUGGCUAAAUATT against Cd40, for which the z-score is 2.93 (active).
As to GGAUUAAUUAAUACUUGGCTT against Rps9, the z-score is 0.986 (inactive).
With GGAACAGCGGCUAACUUAUTT against Asic4, the z-score was 1.4 (inactive).
On to GGGAAGCCUUUUUUAUCGGTT against V1rb5, for which the z-score was 0.838 (inactive).
On to CCAUUCUCAGGCAAAUACUTT against Pid1, for which the z-score is 2.11 (active).
For GGCCUAUGUCAGCACUUUATT against Eif3f, the z-score was -0.113 (inactive).
Regarding GCUGAUGUCUCAACCUAGATT against Zkscan2, the z-score is -1.72 (inactive).
On to GGGUCUACGAAGAAUAGGGTT against Cxcl14, for which the z-score is 0.744 (inactive).
To GCAAAGAAGUGUAUGUGUUTT against Olfr273 belongs 0.0336 (inactive); to GGAACAUAUACUGGACAGATT against Zfp825, 0.436 (inactive); to GGUACUGGACCAAAUUGCUTT against Ppp1r15b, 2.26 (active).
Regarding CGGAAUGCCAAAGAUGUGGTT against Sult1d1, the z-score was -0.872 (inactive).
In the case of GGUUGUUUAUACCUGUGAUTT against Cfh, the z-score is -0.292 (inactive).
In the case of CCCUUGGUUAUGGAGAAAGTT against Mcoln2, the z-score was -0.0392 (inactive).
Consider CGUGGCUAAACAAAGAGCUTT against Sass6, for which the z-score is -0.841 (inactive).
On to GGGUUGUCUUCAUCUACUUTT against Crhr1, for which the z-score is 3.47 (active).
GGAGGAAGACACUCCCUCUTT against Atf4: the z-score is -0.778 (inactive).
To CCAAGUACCCUGAGAGUUUTT against Pnpla6 belongs 1.46 (inactive); to GCUUUGGUUGCUAACCCAATT against Slc45a2, 0.407 (inactive).
The result for GCUAAAGUGAGCAGCGGGATT against Gipc3 reads 0.218 (inactive).
In the case of GCAUUGUUUUUCUAUUCAGTT against Cfhr1, the z-score is 0.531 (inactive).
As to GGUGGUACGCAAUCAAAAGTT against Galnt17, the z-score was 2.46 (active).
As for GCGAGUGCUAACAUGAAAGTT against Sar1a, the z-score is -0.0783 (inactive).
With GGACUUUUCUGCUAUUUACTT against Kcnh2, the z-score is -0.471 (inactive).
Turning to GGACAAUUGGAAGAUUUGGTT against Ccdc88a, the z-score was -1.23 (inactive).
Regarding GGAAACAUUGUCAUCAUGATT against Olfr1299, the z-score was -0.787 (inactive).
Regarding GGUUUUAUCCCUGUUUCCUTT against Naaa, the z-score is -0.115 (inactive).
For CGACUUGAACUCUAUGGCGTT against Ascl1, the z-score is -0.12 (inactive).
With GGACAUAUUGGAUGGUGAUTT against Usp2, the z-score is -0.847 (inactive).
